PubChem BioAssay AID2732 (Emory University Molecular Libraries Screening Center, 2010)
Among all 220,000 compounds or so, about 8,200 (3.7%) were called active. This is one part of a sample in which actives are shown more often than they occur.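 The calls were made as follows: active = compounds that reduced the stress-induced luciferase reporter signal by more than about 70% of percent inhibition (limit read from the data); inactive = the rest.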

Test: inhibitors of CHOP promoter induction, primary screen, cell-based, unfolded protein response, luciferase reporter (AID 2732);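 also: 0% = tunicamycin plus vehicle and 100% = wells without tunicamycin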
Conditions: CHO-K1 CHOP-promoter luciferase, tunicamycin-induced, 15-18 h; at 10 µM; stronger effect = higher value

inhibition, active:
NC(=O)C1(N2CCCCC2)CCN(C(=O)c2ccc(C#Cc3ccccc3)o2)CC1 78.8%
Cc1nn(Cc2ccc(Cl)cc2)c(Cl)c1/C=N/NC(=O)CNc1ccccc1F 96.1%
CCCCN1C(=O)/C(=C/C=C2/C=Cc3ccccc3N2CC)SC1=S 70.5%
COc1cc(SC)ccc1C(=O)Nc1nc(C)cs1 95.2%
CCOC(=O)c1c(NC(=O)CNC2CCCc3ccccc32)sc(C(N)=O)c1C (stereo not given) 95.9%
CCCCCCc1cc2cc(-c3nnc(-c4ccccc4)o3)c(=O)oc2cc1O 95.9%
COc1ccc(/C=C2/S/C(=N/N=C3\CC4CCC3(C)C4(C)C)NC2=O)cc1 (stereo not given) 88.5%
CCCCCCn1c(CN2CCCC(C)C2)nc2c1c(=O)n(C)c(=O)n2C (stereo not given) 97.9%
Cc1cnc(NC(=O)CSc2c(Cl)cccc2Cl)s1 74.4%

inhibition, inactive:
O=c1[nH][nH]c(=O)c2cc(N3CCCC3)ccc12 2.26%
COc1ccc(CC(=O)Nc2ccc(C(=O)NC(C)(C)C)cc2)cc1 19.1%
CCc1cc(C(=O)c2ccc(OC)cc2)c(NC(=O)CN2CCN(C)CC2)s1 9.91%
CCCCN1C(=O)/C(=C2/C=CC=CN2C)SC1=S -3.04%
CCNC(=O)CCc1nc(-c2ccc(C)cc2)no1 11.2%
CC(C)n1c(=S)[nH]c2cc(C(F)(F)F)ccc21 22.9%
Cc1cc(=O)oc2c(C(=O)c3ccccc3)c(OCC(N)=O)ccc12 6.93%
CC(=O)NCC(O)c1ccc([N+](=O)[O-])cc1 (stereo not given) 5.99%
O=c1[nH]c2cccnc2n1-c1ccc([N+](=O)[O-])cc1 16.2%
COC(C[C@@H](O)[C@H](C)[C@H](O)COCc1ccccc1)OC 0.72%
Cc1cc(=O)[nH]c(N/N=C/c2ccc3c(c2)OCCO3)n1 -1.69%
CCN(CC(=O)Nc1ccc(S(=O)(=O)N2CCCC2)cc1)CC(=O)Nc1cccc(OC)c1 2.69%
CCOC(=O)c1c(C)oc(C)c(C(=O)OCC)c1=O 1.84%
Brc1ccc(-c2noc(-c3ccccc3)n2)o1 26.1%
Cc1nn(CC(=O)N/N=C/c2ccc(F)cc2)c(C)c1[N+](=O)[O-] -4.46%
Nc1nc(NC(=O)/C=C/c2ccc(F)cc2)nn1-c1ccccc1 18.8%
Cc1cc(C)nc(S/C=C/C(=O)c2ccccc2)n1 24.8%
COCCCNC(=O)C1CCN(c2ccc(N3CCOCC3)nn2)CC1 -10.8%
NC(=O)c1ccc(NC(=O)COC(=O)c2ccc([N+](=O)[O-])cc2)cc1 4.31%
S=c1[nH]c2ccccc2c2ccccc12 -2.18%
CC(=O)Nc1ccc(CC#N)cc1 18.1%
CCN1CCN(Cc2nc3c(c(=O)n(C)c(=O)n3C)n2CC(=O)c2ccccc2)CC1 6.1%
CCc1c(C)sc(NC(=O)/C=C/c2ccc3c(c2)OCO3)c1C(=O)OC 1.72%
CC(C)(C)c1ccc(/C=C2\Oc3c(ccc(O)c3CN3CCN(CCO)CC3)C2=O)cc1 -15.1%
O=c1c2c3c(sc2n(CCN2CCCC2)c(=O)n1Cc1ccccc1)CCCCC3 44.2%
CC(C)Cc1nc(Nc2ccc(S(=O)(=O)N3CCCC3)cc2)c2nnn(Cc3ccccc3)c2n1 27.2%
Cc1ccc(NC(=O)C(C)c2cccc(C(=O)c3ccccc3)c2)cc1 (stereo not given) 19.2%
Cn1cc(S(=O)(=O)NC(c2ccccc2)c2ccccc2)c(=O)n(C)c1=O 9.19%
CCCOc1cc(C)c(S(=O)(=O)n2nnc3ccccc32)cc1C -25.8%
Cc1ccc(-c2csc(NNC(=O)c3ccccc3)n2)cc1 21.4%
Cc1cc2nnc(SCC(=O)N3CCN(c4ccccc4)CC3)n2c(N)n1 23.7%
Cn1c(CSCC(=O)Nc2ccccc2)nnc1SCc1ccccc1 -6.7%
CC(C)=NN1C(=O)c2ccccc2NC1(C)C 2.15%
CCOc1c(Cl)cc(/C=N/O)cc1OC 10.4%
Cc1ccc(/C=N/NC(=O)CN2CCN(Cc3ccccc3)CC2)s1 13.5%
O=C1C2C3C=CC(C3)C2C(=O)N1c1ccc(S(=O)(=O)Nc2nccs2)cc1 (stereo not given) 15.9%
Cn1cccc1-c1nc2ccccc2n1C -2.65%
CCC1(C)Cc2c(sc3nc(SC)[nH]c(=O)c23)CO1 (stereo not given) 10%
COc1ccc2[nH]c(C(=O)Nc3ccccc3Cl)cc2c1 2.73%
Cc1cccc(OCCC(=O)Nc2cc(S(=O)(=O)N3CCCCC3)ccc2N2CCOCC2)c1 40.4%
O=C(CN1CCN(c2nc(-c3ccccc3)cs2)CC1)NCc1ccc2c(c1)OCO2 63.6%
